Measured values taken from the supplement of paper PMC11732987, “Enantioselective OTUD7B fragment discovery through chemoproteomics screening and high-throughput optimisation” (Communications Chemistry, 2025).
Unmarked numbers belong to inactive results.

Columns and labels:
Assay in all cases: log2 ratio of Biotin-Ahx-Ub-VS probe labelling (fragment/DMSO); higher = less target engagement (more negative = stronger competition), active = hit call of the paper (q ≤ 0.05, log2 ratio ≤ -1)
Conditions in all cases: compound concentration: 200 uM; treatment time: 3 h
ALG13 = target: T1, ALG13 (UniProt Q9NP73)
T1 sequence (whole entry): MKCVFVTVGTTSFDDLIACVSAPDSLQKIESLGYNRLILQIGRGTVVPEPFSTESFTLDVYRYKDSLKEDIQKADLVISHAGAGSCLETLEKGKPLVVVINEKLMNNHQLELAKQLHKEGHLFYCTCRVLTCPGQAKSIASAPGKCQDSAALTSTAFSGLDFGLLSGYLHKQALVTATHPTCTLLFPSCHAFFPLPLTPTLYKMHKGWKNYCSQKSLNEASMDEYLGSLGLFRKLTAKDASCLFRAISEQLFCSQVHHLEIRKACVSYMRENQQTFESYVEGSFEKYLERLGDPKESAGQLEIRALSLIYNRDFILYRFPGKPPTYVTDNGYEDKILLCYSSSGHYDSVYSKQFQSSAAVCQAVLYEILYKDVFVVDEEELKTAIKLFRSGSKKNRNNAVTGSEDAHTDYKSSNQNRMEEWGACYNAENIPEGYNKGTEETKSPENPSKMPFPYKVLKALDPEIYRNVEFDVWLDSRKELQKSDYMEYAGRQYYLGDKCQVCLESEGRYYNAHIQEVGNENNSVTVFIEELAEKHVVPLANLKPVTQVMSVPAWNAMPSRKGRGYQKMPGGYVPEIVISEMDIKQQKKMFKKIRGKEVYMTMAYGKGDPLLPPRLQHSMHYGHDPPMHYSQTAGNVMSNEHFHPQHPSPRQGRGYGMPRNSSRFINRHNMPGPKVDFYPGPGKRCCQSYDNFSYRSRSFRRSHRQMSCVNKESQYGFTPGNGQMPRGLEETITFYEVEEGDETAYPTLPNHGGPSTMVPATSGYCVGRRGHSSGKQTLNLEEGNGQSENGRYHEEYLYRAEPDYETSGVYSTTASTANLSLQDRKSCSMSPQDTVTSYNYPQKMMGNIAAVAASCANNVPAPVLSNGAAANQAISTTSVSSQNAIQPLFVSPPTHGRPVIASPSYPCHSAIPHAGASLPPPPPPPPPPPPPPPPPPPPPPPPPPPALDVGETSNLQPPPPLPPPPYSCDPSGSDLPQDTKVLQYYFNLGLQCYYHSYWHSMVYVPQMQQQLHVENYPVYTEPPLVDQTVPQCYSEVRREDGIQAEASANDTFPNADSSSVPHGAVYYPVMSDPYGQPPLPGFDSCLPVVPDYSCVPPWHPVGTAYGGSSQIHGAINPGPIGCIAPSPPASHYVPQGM
Summary of the method: (§1)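 Fragment (200 µM) or vehicle was incubated for 3 h with triplicate HEK293T lysate samples of 495 µg, which were then treated with Biotin-Ahx-Ub-VS at 0.5 µM final for 1 h. Labelled DUBs were enriched on NeutrAvidin, digested with LysC and trypsin, and analysed by diaPASEF LC-MS/MS. Values are average log2 fragment/vehicle ratios from an unpaired t-test on global-median-normalised Spectronaut label-free quantities, using proteins with ≥2 unique peptides.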

ATXN3 = ATXN3 (UniProt P54252)
Sequence of ATXN3 (P54252 whole entry): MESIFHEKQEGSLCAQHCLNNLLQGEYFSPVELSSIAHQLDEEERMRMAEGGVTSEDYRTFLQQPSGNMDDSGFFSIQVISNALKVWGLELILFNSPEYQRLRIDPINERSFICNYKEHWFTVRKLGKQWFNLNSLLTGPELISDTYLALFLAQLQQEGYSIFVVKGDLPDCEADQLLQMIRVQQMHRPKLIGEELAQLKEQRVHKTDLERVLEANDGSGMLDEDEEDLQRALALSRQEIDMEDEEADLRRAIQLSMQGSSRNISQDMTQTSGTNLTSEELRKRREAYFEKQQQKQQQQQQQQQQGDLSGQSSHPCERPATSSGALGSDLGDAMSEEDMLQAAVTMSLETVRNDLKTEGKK
Summary of the method: as §1

BAP1 = target: T2, BAP1 (UniProt Q92560)
T2 sequence (whole entry): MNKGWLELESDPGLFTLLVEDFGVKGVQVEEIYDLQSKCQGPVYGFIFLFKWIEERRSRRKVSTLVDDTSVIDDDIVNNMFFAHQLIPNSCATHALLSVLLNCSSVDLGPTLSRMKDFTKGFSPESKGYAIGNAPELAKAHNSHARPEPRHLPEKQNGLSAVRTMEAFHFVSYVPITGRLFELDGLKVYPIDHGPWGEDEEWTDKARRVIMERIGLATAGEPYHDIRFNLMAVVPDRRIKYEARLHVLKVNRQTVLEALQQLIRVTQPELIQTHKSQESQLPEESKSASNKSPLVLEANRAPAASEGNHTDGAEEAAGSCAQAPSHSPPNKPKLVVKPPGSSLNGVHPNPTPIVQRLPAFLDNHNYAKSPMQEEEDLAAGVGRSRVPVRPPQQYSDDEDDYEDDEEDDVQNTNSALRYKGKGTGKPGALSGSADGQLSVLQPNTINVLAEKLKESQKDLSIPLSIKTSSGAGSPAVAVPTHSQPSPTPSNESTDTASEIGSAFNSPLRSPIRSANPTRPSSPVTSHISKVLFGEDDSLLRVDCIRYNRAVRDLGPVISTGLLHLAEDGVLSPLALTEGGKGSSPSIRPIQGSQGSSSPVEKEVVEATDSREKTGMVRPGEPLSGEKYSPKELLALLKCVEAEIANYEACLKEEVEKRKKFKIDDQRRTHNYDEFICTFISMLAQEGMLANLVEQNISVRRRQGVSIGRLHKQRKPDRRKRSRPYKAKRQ
Summary of the method: as §1

EIF3F = EIF3F (UniProt O00303)
Sequence of EIF3F (O00303 whole entry): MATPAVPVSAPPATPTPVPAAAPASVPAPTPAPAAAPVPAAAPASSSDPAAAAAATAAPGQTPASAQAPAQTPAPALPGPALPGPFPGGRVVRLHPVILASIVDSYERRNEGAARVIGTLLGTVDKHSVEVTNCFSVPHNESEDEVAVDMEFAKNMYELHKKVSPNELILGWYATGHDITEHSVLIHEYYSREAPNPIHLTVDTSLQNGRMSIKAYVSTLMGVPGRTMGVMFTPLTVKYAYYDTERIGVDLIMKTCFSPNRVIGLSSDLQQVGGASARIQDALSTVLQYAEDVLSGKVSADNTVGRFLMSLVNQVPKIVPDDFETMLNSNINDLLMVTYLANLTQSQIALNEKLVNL
Summary of the method: as §1

EIF3H = EIF3H (UniProt O15372)
Sequence of EIF3H (O15372 whole entry): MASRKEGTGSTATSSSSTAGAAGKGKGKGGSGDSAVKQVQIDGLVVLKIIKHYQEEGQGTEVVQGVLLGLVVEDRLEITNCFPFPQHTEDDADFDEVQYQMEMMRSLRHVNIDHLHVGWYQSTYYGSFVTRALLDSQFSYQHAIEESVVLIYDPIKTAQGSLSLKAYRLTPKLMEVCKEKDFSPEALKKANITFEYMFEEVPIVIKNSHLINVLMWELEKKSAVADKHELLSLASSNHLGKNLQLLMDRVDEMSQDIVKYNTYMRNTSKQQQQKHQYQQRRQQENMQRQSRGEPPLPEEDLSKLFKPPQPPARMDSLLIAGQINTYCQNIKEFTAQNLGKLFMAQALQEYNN
Summary of the method: as §1

FAM105A = target: T3, FAM105A (UniProt Q9NUU6)
T3 sequence (whole entry): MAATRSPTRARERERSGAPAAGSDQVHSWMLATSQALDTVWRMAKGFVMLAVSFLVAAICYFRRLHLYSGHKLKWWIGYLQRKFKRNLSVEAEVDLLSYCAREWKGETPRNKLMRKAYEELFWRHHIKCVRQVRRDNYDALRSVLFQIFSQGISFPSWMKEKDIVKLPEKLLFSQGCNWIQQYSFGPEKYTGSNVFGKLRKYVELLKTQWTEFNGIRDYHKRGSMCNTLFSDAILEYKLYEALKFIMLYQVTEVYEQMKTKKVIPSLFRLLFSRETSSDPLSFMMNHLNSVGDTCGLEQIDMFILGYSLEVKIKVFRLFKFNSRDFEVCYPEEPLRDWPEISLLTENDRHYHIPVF
Summary of the method: as §1

OTUB1 = OTUB1 (UniProt Q96FW1)
Sequence of OTUB1 (Q96FW1 whole entry): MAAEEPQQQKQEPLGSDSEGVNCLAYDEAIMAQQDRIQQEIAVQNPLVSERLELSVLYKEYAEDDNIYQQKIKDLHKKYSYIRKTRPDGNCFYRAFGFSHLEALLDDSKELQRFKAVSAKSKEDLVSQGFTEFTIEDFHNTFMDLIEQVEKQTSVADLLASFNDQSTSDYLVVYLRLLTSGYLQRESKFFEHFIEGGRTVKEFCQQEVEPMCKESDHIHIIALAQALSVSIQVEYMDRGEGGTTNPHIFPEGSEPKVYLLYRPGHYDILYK
Summary of the method: as §1

OTUD4 = target: T4, OTUD4 (UniProt Q01804)
T4 sequence (whole entry): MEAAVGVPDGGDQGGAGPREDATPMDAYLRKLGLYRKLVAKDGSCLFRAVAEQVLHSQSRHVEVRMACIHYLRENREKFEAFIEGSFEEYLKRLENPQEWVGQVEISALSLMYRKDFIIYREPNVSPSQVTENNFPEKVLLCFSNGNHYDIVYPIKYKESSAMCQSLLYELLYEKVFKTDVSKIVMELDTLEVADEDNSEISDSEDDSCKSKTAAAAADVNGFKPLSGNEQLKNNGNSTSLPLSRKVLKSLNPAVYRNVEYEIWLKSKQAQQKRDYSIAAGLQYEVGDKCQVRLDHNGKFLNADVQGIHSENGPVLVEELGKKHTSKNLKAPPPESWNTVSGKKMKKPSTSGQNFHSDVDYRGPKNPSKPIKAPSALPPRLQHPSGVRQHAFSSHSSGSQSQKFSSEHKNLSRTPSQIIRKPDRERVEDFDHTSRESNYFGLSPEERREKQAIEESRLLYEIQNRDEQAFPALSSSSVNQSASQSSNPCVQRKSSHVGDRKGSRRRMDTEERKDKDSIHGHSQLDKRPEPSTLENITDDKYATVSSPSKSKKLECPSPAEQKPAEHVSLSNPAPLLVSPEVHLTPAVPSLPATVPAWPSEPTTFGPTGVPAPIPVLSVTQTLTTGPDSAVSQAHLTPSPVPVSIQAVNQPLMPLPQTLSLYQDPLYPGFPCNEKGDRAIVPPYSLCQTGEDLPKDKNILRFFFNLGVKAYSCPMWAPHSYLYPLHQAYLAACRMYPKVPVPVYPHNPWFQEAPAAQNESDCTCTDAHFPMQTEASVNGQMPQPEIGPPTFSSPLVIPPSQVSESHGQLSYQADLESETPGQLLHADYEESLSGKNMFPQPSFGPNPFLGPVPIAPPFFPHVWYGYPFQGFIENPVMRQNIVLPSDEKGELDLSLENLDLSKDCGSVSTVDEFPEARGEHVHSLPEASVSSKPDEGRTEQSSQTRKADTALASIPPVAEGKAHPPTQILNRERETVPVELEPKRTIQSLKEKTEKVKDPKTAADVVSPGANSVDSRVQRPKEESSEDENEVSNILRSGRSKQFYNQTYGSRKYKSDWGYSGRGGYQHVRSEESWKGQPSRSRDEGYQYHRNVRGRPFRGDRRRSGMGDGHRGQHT
Summary of the method: as §1

OTUD5 = target: T5, OTUD5 (UniProt Q96G74)
T5 sequence (whole entry): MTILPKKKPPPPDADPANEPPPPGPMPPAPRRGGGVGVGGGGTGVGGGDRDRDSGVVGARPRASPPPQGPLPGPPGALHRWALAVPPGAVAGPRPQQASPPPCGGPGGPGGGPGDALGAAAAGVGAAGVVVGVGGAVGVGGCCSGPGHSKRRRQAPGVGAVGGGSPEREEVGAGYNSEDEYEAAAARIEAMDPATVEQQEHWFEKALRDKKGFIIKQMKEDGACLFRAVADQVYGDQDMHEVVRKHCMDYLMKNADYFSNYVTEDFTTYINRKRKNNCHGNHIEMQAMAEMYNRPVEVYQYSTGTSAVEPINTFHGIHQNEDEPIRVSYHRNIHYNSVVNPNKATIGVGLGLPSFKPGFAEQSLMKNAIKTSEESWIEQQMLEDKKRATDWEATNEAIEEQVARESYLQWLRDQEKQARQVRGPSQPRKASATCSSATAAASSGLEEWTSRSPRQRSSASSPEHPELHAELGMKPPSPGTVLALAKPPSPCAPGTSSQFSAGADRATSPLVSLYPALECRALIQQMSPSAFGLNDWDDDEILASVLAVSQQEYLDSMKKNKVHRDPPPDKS
Summary of the method: as §1

## O=C(CCl)N1CCOC(c2cccc(F)c2)C1 (centres undefined)
ALG13
  log2 ratio of Biotin-Ahx-Ub-VS probe labelling: -0.261
ATXN3
  log2 ratio of Biotin-Ahx-Ub-VS probe labelling: -2.59 (active)
BAP1
  log2 ratio of Biotin-Ahx-Ub-VS probe labelling: -1.09 (active)
EIF3F
  log2 ratio of Biotin-Ahx-Ub-VS probe labelling: -0.0524
EIF3H
  log2 ratio of Biotin-Ahx-Ub-VS probe labelling: 0.265
FAM105A
  log2 ratio of Biotin-Ahx-Ub-VS probe labelling: -0.167
OTUB1
  log2 ratio of Biotin-Ahx-Ub-VS probe labelling: -0.175
OTUD4
  log2 ratio of Biotin-Ahx-Ub-VS probe labelling: -0.803
OTUD5
  log2 ratio of Biotin-Ahx-Ub-VS probe labelling: -0.491
